Data reported in the supplement of paper PMC11417369.
Over roughly 25,000 sequences, “ln(normalized median fluorescence intensity)” has its median near 9.3; the highest 2% begin near 10. Only a selection was taken, and the highest values are over-represented in it overall.

These sequences were tested on PF3D7_0420300 AP2 domain 1 (GST-tagged) (assay: gcPBM binding intensity (ln(normalized median fluorescence intensity)); higher = stronger DNA binding).
Outline: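 An Agilent 4 × 180k array carrying primer-extended double-stranded 36-bp intergenic genomic probes and negative controls received GST-tagged P. falciparum DNA-binding domains expressed in E. coli, about 25 μg on average, for 1 h. The binding buffer contained 1× PBS, 1% milk, 0.2 mg/ml BSA, 0.5% salmon testes DNA and 0.03% Triton X-100. Binding intensity is the top Masliner-normalised natural-log median intensity across replicate spots of either probe orientation, read after Alexa488 anti-GST antibody staining and a 488 nm scan.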

Row | Sequence | gcPBM binding intensity (ln)
1 | ATAAATTCATTATATTGTACAAACAAATGAAAAAAA [XGTACX_site8304] | 9.09
2 | TAAAAAAGAACAGAAACACACAAATAAAATAAAATT [CACACA_site1758] | 10
3 | TAGTATTTATATGATTAACACACATATGGGTATTAA [CACACA_site8363] | 9.28
4 | AAAAATATAAACTGCACACACAAAAAAAAAAGAGAA [CACACA_site1367] | 10.1
5 | ATGGACAAAAAATATATACACACGAGGAAACCAACA [CACACA_site3726] | 10.1
6 | TTAAACTTGAAACACACACACACACCCATATAAAAA [CACACA_site758] | 10.1
7 | TAAAAAAGTTATATTACACACTTTATTGGTTAACTT [CACACA_site653] | 9.35
8 | TAGTATAATATGAACACACACACACCGACAAAAAAA [CACACA_site5151] | 9.99
9 | ATGGCCATAATATAGACACACATATATAAATATATA [CACACA_site2230] | 9.28
10 | AAGAAATATTTATACACACACACAAACATATAAATA [CACACA_site6981] | 10.2
11 | ATGTTATAAAATATATGTACATATTTATATAAAATA [XGTACX_site5766] | 9.14
12 | AAGAAAATTGTCTGAAGTACAAAACATTAATAATAT [XGTACX_site4864] | 9.27
13 | ATAATATAGAAACACACACACATATATATATACATT [CACACA_site555] | 10.2
14 | AGTATACGCAGACACACACACACATATATATATATA [CACACA_site1735] | 9.98
15 | AATAGAGTTGAATGCACACATACAAATTTTTAGTTT [CACACA_site3564] | 9.33
16 | AAAAAAAAAAAATACACACAAACACAAATTAAATAA [CACACA_site3809] | 9.88
17 | ATATAGTAAATTGGTAGTACATAAAATGATTTTATG [XGTACX_site4143] | 9.26
18 | TATCTTATGTCTGAAAGTACAAATTTTTTTCTACTT [XGTACX_site2208] | 9.09
19 | TATATTATGACCACCACACACCTATACACATAACAT [CACACA_site7199] | 9.62

Row | Sequence | gcPBM binding intensity (ln)
20 | TATATATGTATATATGGTACAGAATATTCTACATTA [XGTACX_site5077] | 9.23
21 | AGTATACATATATATACACACACACCGATATATATA [CACACA_site8357] | 10.1
22 | CACAAAAATAAATATAAACACACAATAAATAAATAA [CACACA_site8197] | 9.75
23 | AAAAAAAAAAAAAACACACACACACCCATACCCATA [CACACA_site5577] | 10.1
24 | ATAAATAAATAAATAAATAAATATACATATACATAT [CACACA_negctrl_site205] | 9.39
25 | TATAAATAGAGGAAGCGTACATATATATATATATAT [XGTACX_site4993] | 9.34
26 | AAAAAAAAATATCACACACACATAAATATAAACCAA [CACACA_site2279] | 10.1
27 | ACTATTAACAGTGTAGTGCAAAAAGGTTAATTATTA | 9.42
28 | TGAAAAAAGAAAAATACACACATATAATATAATATA [CACACA_site2255] | 9.7
29 | AAACTTGTAAGAAACACACACACACGCATATAAATA [CACACA_site6518] | 10
30 | AATACACGCAGACACACACACAAAAAAAAAAAAAAA [CACACA_site6384] | 9.61
31 | TATACATAGAAACACACACACATATATATATATATA [CACACA_site2248] | 9.79
32 | AAAAAAAAAAAACACACACACACATAAATATATATA [CACACA_site149] | 10.2
33 | AAAAAAAAGAAACACACACACATACACATAAATATA [CACACA_site3807] | 10.1
34 | CACACGCACAGACACACACACACACGGATATAAATA [CACACA_site6301] | 10.2
35 | AATACTTACCAAAATACACACACACCCAAAATATAT [CACACA_site8559] | 10.1
36 | AAAAAAAAAAAAAACACACACACACGCAAATACATA [CACACA_site6474] | 10.2
37 | AAAATGAATATAATGACGCACACTTAAAATTGTTAA [CACACA_site2509] | 9.29
38 | AACAAACACAGACACACACACACACTAATATGATTA [CACACA_site8770] | 10.2

Row | Sequence | gcPBM binding intensity (ln)
39 | TTTTATGTAATTATTTGTACATATGCCTCTTAAACT [XGTACX_site748] | 9.19
40 | TAAAAATATATATGATTGCACTTAGGACAATATATA | 9.14
41 | ATAAAATTTATATAAGCACACAAATATATATTTATA [CACACA_site9083] | 9.29
42 | TAGTGATATAATTATGTGCACTTAATACAGGTCGAT | 9.42
43 | TTAAAATATACATAAACACACACAAAACGTTTAAGA [CACACA_site8267] | 9.9
44 | GATATGAATATAGGTTGTACTATATATAAAGTATGT [XGTACX_site1877] | 9.35
45 | TATATACACAAACACACACACACATACACCCACATA [CACACA_site8504] | 10.3
46 | TAAAACAATACTTTGTGCTTCTCTGGTTTTTTTTTT [GTGCAC_negctrl_site284] | 9.26
47 | TATACAGACAGACACACACACATATATATATATATA [CACACA_site1734] | 9.82
48 | TTTTATATATATTATACACACAAGGAAAAAAAAAAA [CACACA_site3677] | 9.53
49 | AAAAAAAAAAAACATACACACAAATATATACATACA [CACACA_site4011] | 9.89
50 | TATAACATATGACACACACACATACATACACAAAAA [CACACA_site6935] | 10.2
51 | CATACACATAGACACACACACATATATACCTATATA [CACACA_site6644] | 10.1
52 | ATACATATATATAGGTGTACATATAATATATATATA [XGTACX_site2228] | 9.35
53 | TATTTTTATATAATGTGTACTTATACCTTATTTTTT [XGTACX_site1658] | 9.3
54 | AAACCGTGGGAGCACACACACACACCGACACATATA [CACACA_site4338] | 10.1
55 | CATACATACAAACACACACACATATAAATACATACA [CACACA_site4625] | 10.2
56 | ATCCTACTATGTTATACACACAATTACTTTTTTCTC [CACACA_site3712] | 9.86
57 | ATATTACGCACAAAAAAAAAAAAAAAAAAAAAAAAA [CACACA_negctrl_site941] | 8.77
